# Rows were chosen to be rich in hits. Some 1.4% of all compounds tested hit in one or more screens of this group.
# E coli RNAP: inhibitors of Escherichia coli RNA polymerase; 0.2% of 62,000 active; inhibition, %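 (tested at 10 µM)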; E. coli RNA polymerase, fluorescence transcription assay; P0A8V2; in the data active = inhibition above about 20%;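 also: 0% = enzyme without compound and 100% = no enzyme blank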
# BAP1 inh: blocks human BAP1 ubiquitin-AMC hydrolysis; calls only at 20 µM; recombinant BAP1, Ub-AMC hydrolysis fluorescence kinetic; stronger effect = lower value; AID 436; Q92560; 0.48% of 72,000 active;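 active = activity remaining at or below 50% of control, provided the compound also passes the data quality filters; inactive = the rest, including low values that fail the filters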;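 also: 100% = DMSO wells rate and 0% = substrate alone blank rate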
# Her2 expr inh: inhibitors of human Her2 kinase expression; P04626; 0.69% of 65,000 active; SKBR-3 HER2 protein level, AlphaScreen, 18-24 h; stronger effect = lower value; HER2 level % of control, % at 10 µM;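 active = HER2 level under 5% of the carrier-only control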;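 also: 100% = DMSO carrier and 0% = 500 nM PU-H71 HSP90 inhibitor; lower value means stronger loss of Her2 protein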
# SKBR3 24h inh: SK-BR-3 proliferation inhibitors. SK-BR-3 viability, CellTiter-Glo ATP luminescence, 24 h; stronger effect = lower value. viability, % at 10 µM. 0.47% of 41,000 active. AID 847;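 active = viability at or below the median of all test compounds minus 3 SD, in both replicates if run twice, cut at about 45% in these data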;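 also: 100% = median untreated cell wells and 0% = median positive control drug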
# TNAP act DEA: human TNAP activation, intermediate phosphate acceptor; P05186; purified TNAP, CDP-star luminescence, 100 mM DEA, 30 min; stronger effect = higher value; scale: 0 levamisole-inhibited, 1 vehicle-only enzyme; activation factor at 20 µM; 64,000 tested, under 10 active; AID 813;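 active = activation factor of at least 2 at 20 µM, relative to controls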
# Target sequence (P05186 whole entry, looked up): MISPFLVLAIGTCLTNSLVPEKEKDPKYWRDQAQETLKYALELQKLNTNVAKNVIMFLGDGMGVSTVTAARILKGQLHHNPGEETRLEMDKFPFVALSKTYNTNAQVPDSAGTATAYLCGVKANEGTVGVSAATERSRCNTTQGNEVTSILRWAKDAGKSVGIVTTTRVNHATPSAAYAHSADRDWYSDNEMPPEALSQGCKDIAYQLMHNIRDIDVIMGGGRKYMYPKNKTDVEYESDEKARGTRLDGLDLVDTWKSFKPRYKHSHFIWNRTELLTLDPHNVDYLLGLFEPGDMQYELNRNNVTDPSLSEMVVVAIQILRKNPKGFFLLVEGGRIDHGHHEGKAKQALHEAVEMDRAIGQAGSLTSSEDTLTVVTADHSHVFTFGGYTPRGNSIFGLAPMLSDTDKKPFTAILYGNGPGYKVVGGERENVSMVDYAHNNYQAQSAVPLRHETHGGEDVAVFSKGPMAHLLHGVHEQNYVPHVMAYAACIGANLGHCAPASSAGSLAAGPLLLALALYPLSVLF
# * marks the source's active call; other numbers are inactive results; i = inactive; nt = no result shown; + = active, no number.
SMILES,E coli RNAP,BAP1 inh,Her2 expr inh,SKBR3 24h inh,TNAP act DEA
N#CCCCSc1nnnn1-c1cccc(Cl)c1,3,i,101,88,1
CCCS(=O)(=O)N1CCCC(C(=O)N2CCC(Cc3ccccc3)CC2)C1 (configuration not stated),6,i,123,nt,1
CCCCC(CC)Cn1c2nc3ccccc3nc2c2c(=N)oc(C)nc21 (configuration not stated),-6,nt,0.9*,38*,0.8
CCn1c(=O)c2cc(C(=O)N3CCCC3)sc2c2ccccc21,-5,nt,95,nt,1
CCOc1cccc2cc(C(N)=O)c(=Nc3ccc(Br)cc3)oc12,nt,i,nt,nt,nt
COc1ccc(Cc2nnc(NC(=O)Cc3cccs3)s2)cc1OC,nt,+,100,nt,nt
O=C(CSc1nnc(COc2ccccc2)o1)N1CCN(c2ccccc2)CC1,nt,i,92,84,nt
CCN(CCNC(=O)C1CCCN(Cc2nc(-c3ccc(OC)cc3)oc2C)C1)c1ccccc1 (configuration not stated),7,i,80,nt,0.8
COc1ccc(-c2nnc(SCC(=O)c3[nH]c(C)c(C(C)=O)c3C)o2)cc1,5,i,79,nt,1
O=C(c1ccc(F)cc1)C(CN1CCOCC1)c1ccccc1 (configuration not stated),3,i,-19*,22*,0.9
CC(=O)N1CCc2cc(Br)cc(S(=O)(=O)N3CCCCCC3)c21,4,i,106,41*,0.9
O=C(Nc1nc(-c2nc3ccccc3s2)cs1)c1ccc(Oc2ccccc2)cc1,nt,i,nt,nt,nt
COc1cccc(CNc2cccc3cccnc23)c1O,8,i,136,105,1
CCCOC(=O)c1ccc(NC(=O)COc2ccc(Cl)cc2)cc1,nt,i,nt,nt,nt
Cn1c(C(C#N)C(=O)c2ccco2)nc2ccccc21 (configuration not stated),13,i,-12*,129,0.9
CCCc1sc(N2CCN(C(=O)c3ccccc3)CC2)nc1-c1ccccc1,nt,i,nt,nt,nt
CCC(CCC(=O)Nc1cccc(C(=O)O)c1)C(=O)O (configuration not stated),-7,i,89,75,1
Cc1cc(-n2c(C)cc(C(=O)CSc3nnnn3-c3ccc(Cl)cc3)c2C)no1,11,i,-7.5*,nt,0.9
CCN(CC)S(=O)(=O)c1cc(C(=O)Nc2cccc(O)c2)ccc1C,nt,i,nt,nt,nt
O=C(O)c1cc(S(=O)(=O)NCc2ccco2)ccc1Cl,nt,i,nt,nt,nt
O=C(CCCNS(=O)(=O)c1cccs1)N1CCN(c2ccc(F)cc2)CC1,15,nt,47,76,0.9
Cc1[nH]nc2c1C(C1CC=CCC1)C(C#N)=C(N)O2 (configuration not stated),4,i,-10*,83,0.6
Cc1cc(C)c(O)c(N=Cc2ccccc2O)c1,nt,i,nt,nt,nt
COc1ccc(C(=O)CCN2CCCCCC2)cc1,11,i,23,110,0.9
O=C(CCN1CCC(c2ccccc2)C1)c1cccs1 (configuration not stated),12,i,-45*,147,0.9
SMILES,E coli RNAP,BAP1 inh,Her2 expr inh,SKBR3 24h inh,TNAP act DEA
COc1ccc2c(=O)c3c(=O)n(Cc4ccco4)c(-c4cc(OC)c(OC)c(OC)c4)nc3oc2c1,6,i,15,27*,0.9
COc1ccc(NS(=O)(=O)c2cccc3cccnc23)cc1,4,i,103,nt,0.9
O=C(CCN1CCN(c2ccccc2F)CC1)c1ccc(Br)cc1,-1,i,-16*,nt,0.9
O=C(O)CCC(=O)Nc1nnc(C(F)(F)F)s1,0,i,105,40*,0.9
O=C(NCCCn1ccnc1)c1cc(S(=O)(=O)N2CCOCC2)c(Cl)cc1Cl,3,nt,-32*,93,0.9
CCOCCCn1c(C)nc2c(c1=O)c1nc3ccccc3nc1n2CCC1=CCCCC1,2,i,-22*,12*,0.9
Cc1cc(Cl)c2c(c1)[C@]1(C(=O)N2)[C@@H]2C(=O)N(Cc3ccccc3)C(=O)[C@@H]2[C@@H]2CCCN21,6,i,59,92,1
Cc1cccn2c(=O)c3cc(C(=O)N4c5ccccc5CC4C)n(C)c3nc12 (configuration not stated),2,i,84,78,1.1
COc1ccc(OCCn2c(=N)n(CCO)c3ccccc32)cc1,10,i,80,90,0.9
CCCc1cc(=O)[nH]c(SCC(=O)c2c(N)n(C)c(=O)n(C)c2=O)n1,3,nt,81,34*,0.9
CCOc1ccc(NC(=O)C/C(N)=N/O)cc1,7,i,-21*,78,0.9
Cc1cc(NC(=O)CCS(=O)(=O)c2nc(-c3ccccc3)cc(C(F)(F)F)n2)no1,-7,i,nt,39*,0.9
N#CCCS(=O)(=O)c1nnnn1-c1ccccc1,1,i,-1.1*,209,0.9
O=C(CCCNS(=O)(=O)c1cccs1)N1CCN(c2cccc(Cl)c2)CC1,43*,nt,138,69,0.9
Cn1c(NCC(O)c2ccccc2)nc2c1c(=O)n(Cc1ccc(Cl)cc1)c(=O)n2C (configuration not stated),18,i,-28*,95,0.9
CCc1ccc(C2CC(=O)N3CN(c4ccccc4)CSC3=C2C#N)cc1 (configuration not stated),-2,i,-18*,nt,0.9
Cc1ccc(C2CC(C(F)F)n3ncc(C(=O)Nc4cnn(Cc5ccccc5C)c4)c3N2)cc1 (configuration not stated),2,i,25,32*,0.9
CN1CCN(c2ccc(Cl)cc2NC(=O)c2ccc(S(=O)(=O)N3CCCCCC3)cc2)CC1,-3,i,-6.0*,nt,0.9
c1ccc(-c2nnc3sc(-c4ccncc4)nn23)cc1,5,i,119,90,0.9
O=C(NCc1cccs1)Nc1ccc2c(c1)OCO2,4,i,97,90,1
COc1ccc(OC)c(NC(=O)c2c(NC(=O)CNCc3ccco3)sc3c2CCC3)c1,-5,i,92,96,1
COc1cc2[nH]c(=O)n(CCC(=O)N3CCN(c4cc(Cl)ccc4C)CC3)c(=O)c2cc1OC,3,nt,-23*,8.5*,1
COc1ccc(Cl)cc1C(=O)Nc1ccccc1N1CCN(C)CC1,4,i,-18*,79,0.9
CCN(CCNC(=O)C1CCN(Cc2nc(-c3ccc(Cl)cc3)oc2C)CC1)c1ccccc1,7,i,-17*,nt,0.9
O=C(C1CCCO1)N1CCN(S(=O)(=O)c2ccccc2)CC1 (configuration not stated),11,i,106,89,0.9
CCn1c(SCC(=O)NC(=O)Nc2ccc3c(c2)OCCO3)nnc1-c1cccs1,22*,i,93,nt,1
CC1=C(C(=O)OC(C)C)C(c2ccc(O)cc2)C2=C(CC(c3ccccc3)CC2=O)N1 (configuration not stated),nt,i,nt,nt,nt
CCc1ccc(-c2nc(CN3CCC(C(=O)NCCN(CC)c4ccccc4)CC3)c(C)o2)cc1,1,i,-13*,nt,1.6
CCNC(=O)c1nc[nH]c1C(=O)NCC,7,i,-22*,95,1

# From PubChem
